An excerpt weighted towards active compounds, which were near 2.4% of everything screened.
Cruzain Triton: blocks cruzain activity in presence of Triton detergent. purified cruzain, Z-FR-AMC fluorescence, 0.01% Triton. Potency, µM, for inactives: max response, negative = inhibition, actives largely listed as inhibitors. 200,000 tested, 0.43% active. AID 1478;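 further: plate controls were neutral wells for no effect and buffer without enzyme for full effect; nearly all actives have a fitted effect of over 40% in size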
Target sequence (P25779 123-467 limits assumed): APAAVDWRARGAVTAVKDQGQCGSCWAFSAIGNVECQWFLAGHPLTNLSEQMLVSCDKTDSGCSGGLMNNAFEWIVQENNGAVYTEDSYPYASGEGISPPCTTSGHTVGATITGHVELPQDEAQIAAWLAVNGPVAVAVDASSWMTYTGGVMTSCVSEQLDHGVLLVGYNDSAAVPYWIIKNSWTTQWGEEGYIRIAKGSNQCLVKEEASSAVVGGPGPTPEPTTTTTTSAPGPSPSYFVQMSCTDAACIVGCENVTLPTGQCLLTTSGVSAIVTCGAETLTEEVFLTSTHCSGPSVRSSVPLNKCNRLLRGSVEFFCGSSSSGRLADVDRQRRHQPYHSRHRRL
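Steps: dispense cruzain (1.5 nM final) in acetate buffer pH 5.5 with DTT and 0.01% Triton X-100; pin-transfer compounds; incubate 15 min RT; add Z-FR-AMC (2 uM final); read fluorescence every 30 s, using the 60 s intensity change.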
Cruzain noTriton: cruzain (T. cruzi) inhibition without detergent. P25779. purified cruzain, Z-FR-AMC fluorescence, no detergent. Potency, µM, without a hit: max response, negative = inhibition, actives largely listed as inhibitors. 200,000 tested, 2.3% active. AID 1476;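 further: plate controls were enzyme without inhibitor for no effect and buffer without enzyme for full effect; nearly all actives have a fitted effect of over 40% in size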
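Detergent-free condition (0.00005% Triton X-100) in acetate buffer pH 5.5 with DTT. 1.5 nM enzyme and compound were pre-mixed 15 min, then 2 uM Z-FR-AMC substrate added; reaction progress from fluorescence change between first and third reads (60 s).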
The depositor's hits bear a star; ? = inconclusive. The call rests on the fitted dose curve; in most records, active means well fitted curve in the direction sought with a large enough effect; inconclusive means small, poorly fitted or top-dose-only effect, or another doubt; inactive means no such curve, though single readings can be large; an effect the other way counts as inactive or inconclusive. Potency means the concentration at half of the fitted maximal effect.

SMILES	Cruzain Triton	Cruzain noTriton
CCn1c(=O)c(C(=O)NNS(=O)(=O)c2ccc(Cl)cc2)c(O)c2ccccc21	-9%	25µM*
CN1CCN(c2ncc3nc(-c4ccccc4)c(=O)n(-c4ccccc4)c3n2)CC1	25µM*	?
CCCc1nc2ccccc2c(=O)n1-c1cccc(OC)c1	1%	1%
Cc1cc(=O)n2nc(N3CCC(C(=O)Nc4ccc(C)c(Cl)c4)CC3)sc2n1	-3%	-3%
CCOC(=O)c1c(NC(=O)c2cnn3c2NC(c2cccc(OC)c2)CC3C(F)(F)F)sc2c1CCCC2 (configuration not stated)	-1%	3.2µM*
Cc1cc(OCC(=O)Nc2ccc(N3CCN(C(=O)c4ccco4)CC3)cc2)cc(C)c1Cl	0%	1%
COc1ccc(C=O)cc1	8%	5%
COc1ccc(CCNC(=O)c2ccc3c(c2)N=C(C)c2ccccc2S3)cc1OC	-5%	?
N#C/C(=C\c1ccc(-c2ccccc2)cc1)c1nc(-c2ccco2)cs1	-7%	?
Clc1ccccc1CN1CCN(c2ccccc2Cl)CC1	-3%	8%
Cc1ccc(NS(=O)(=O)c2cccc(C(=O)O)c2)c(C)c1	2%	1%
Fc1ccc(CNc2nc(-c3ccccc3)cc(C(F)(F)F)n2)cc1	1%	6%
CCCCCCCCCC(=O)OCC(CO)OC(=O)CCCCCCCCC (configuration not stated)	-7%	-1%
Cc1ccc(C(=O)c2ccc([N+](=O)[O-])cc2)cc1	2%	-1%
O=C(Nc1ccc2oc(-c3ccc4ccccc4c3)nc2c1)c1cc(Br)ccc1Cl	0%	-1%
O=c1cc(N2CCOCC2)oc2c(-c3ccccc3)cccc12	?	8%
CCN1CCN(C(c2ccccc2)c2sc3nc(-c4ccco4)nn3c2O)CC1 (configuration not stated)	-1%	-5%
COc1cccc(-c2cc(C(=O)Nc3ccc4c(c3)OCCO4)c3ccccc3n2)c1	-7%	?
CCN(c1ccccc1)S(=O)(=O)c1ccc(Cl)c(NC(=O)COC(=O)c2cccc(OC)c2O)c1	-4%	?
Cc1ccc(NC(=O)Nc2nnc(N3CCCC3)s2)cc1	-5%	23%
O=C(Nc1ccc(Cl)c(Cl)c1)C1CC(=O)N(c2ccc(Br)cc2)C1 (configuration not stated)	-9%	20µM*
O=C(Nc1ccc(Cl)cc1)Nc1nnc(SCc2ccccc2)s1	-1%	7.9µM*
CCOc1ccc(NC(=O)c2cc3c(n(-c4ccc(OC)cc4)c2=O)CC(C)(C)CC3=O)cc1	0%	11%
Cc1cccc(Nc2nnc(SCC(=O)Nc3cccnc3Cl)s2)c1	25µM*	16µM*
COc1cccc(NC(=O)CSc2nc3c([nH]c4ccccc43)c(=O)n2-c2cc(C)cc(C)c2)c1	1%	16µM*
SMILES	Cruzain Triton	Cruzain noTriton
Nc1nc(Nc2ccc(Cl)cc2)nc2ccccc12	28µM*	10µM*
CCC(=O)NCCc1nc2ccccc2n1Cc1ccccc1	0%	-17%
O=C(NCc1ccc2c(c1)CCN2C(=O)c1ccncc1)c1ccccc1F	0%	-4%
COc1ccc(NCc2cc3cc4c(cc3n(CC(=O)Nc3ccc(C)c(C)c3)c2=O)OCO4)cc1	-3%	16µM*
O=C(Nc1nc(-c2ccccn2)cs1)c1ccc(Br)s1	-24%	?
Nc1c(C(=O)Nc2ccc(F)c(F)c2)sc2nc(-c3ccncc3)ccc12	-3%	-3%
O=C(CC1S/C(=N/N=C/C=C/c2ccccc2)NC1=O)Nc1ccc(Cl)c(Cl)c1 (configuration not stated)	-1%	6.3µM*
O=C1/C(=C\c2ccc(-c3ccccc3Cl)o2)SC(=S)N1CC1CCCO1 (configuration not stated)	-4%	16µM*
CN1CCCC[C@@H]1CCN1CCCCC1	-1%	-8%
COc1cccc(NC(=O)Cn2cc(C#N)c3ccccc32)c1	-4%	1%
CCCCCn1c(CCNC(=O)c2cccc(C)c2)nc2ccccc21	13µM*	6%
Cc1sc(NC(=O)c2ccc(OCC(C)C)cc2)c(C(N)=O)c1-c1ccc(Cl)cc1Cl	?	10µM*
O=S(=O)(O)c1cc(N=Nc2cccc3ccccc23)c(O)c2ncccc12	3.5µM*	-5%
O=C1c2ccccc2C(=O)N1Cc1ccc2c(c1)OCO2	-2%	-10%
Cc1cc2n(n1)CCC(=O)N2Cc1ccc(C(=O)Nc2ccc(Br)c(C)c2)cc1	-7%	?
COc1ccccc1NC(=O)C1=C(C)Nc2nc(-c3cccs3)nn2C1c1cccnc1 (configuration not stated)	0%	16µM*
COc1ccccc1[C@@H]1C(c2cccc(Cl)c2)=NN(c2ccccc2)[C@H]1C(=O)N1CCOC1=O	1%	25µM*
COCCn1c(=O)c(-c2cn(C)c3ccccc23)nc2cnc(Oc3ccc(OC)cc3)nc21	0%	-1%
O=C(O)[C@@H]1CS[C@@]2(CCCN(Cc3ccccc3)C2)N1	-3%	-2%
C=CCn1c(C)cc(-c2csc(N)n2)c1C	-5%	?
CCCCSc1nc2c(cnn2-c2ccc(F)cc2)c(=O)[nH]1	-3%	-5%
Nc1nc(SCc2ccc(Cl)cc2Cl)nc2nc3c(cc12)CCCC3	14µM*	13µM*
O=C1/C(=C/c2ccc(N3CCCC3)cc2)NC(=S)N1C1CC1	-5%	4%
COc1cccc(NC(=O)c2sc3nc(C)c(C(=O)Nc4ccc(C)cc4C)c(-c4cccs4)c3c2N)c1	1%	-26%
COc1ccc(-c2nn3c(=O)cc(CN4CCN(C(=O)Nc5cc(C)ccc5C)CC4)nc3s2)cc1	3%	0%
SMILES	Cruzain Triton	Cruzain noTriton
COc1cc([N+](=O)[O-])ccc1NC(=O)N1CCC2(CC1)Nc1cc(F)ccc1-n1cccc12	-3%	25µM*
COc1cccc(OC)c1-c1nn2c(-c3cc(-c4ccccc4)n[nH]3)nnc2s1	1.8µM*	20µM*
CN(Cc1ccc(F)cc1)S(=O)(=O)c1nnc(NC(=O)c2ccccc2)s1	-1%	?
CCc1cc(=O)oc2c(CN3CCCC3)c(O)c(Cl)cc12	28µM*	?
CCCCCOc1ccc(C2c3c(oc4ccccc4c3=O)C(=O)N2c2nc(C)c(C)s2)cc1OCC (configuration not stated)	-1%	13%
O=C(COC(=O)C1CC(=O)N(c2nc(-c3ccccc3)cs2)C1)c1ccccc1 (configuration not stated)	-5%	25µM*
CCCc1ccc(OC(=O)c2sc3ncn(Cc4cccc(F)c4)c(=O)c3c2C)cc1	1%	-4%
CCc1nc2ccccc2n1CCCCOc1ccccc1C	-7%	12%
Cc1ccc(-c2nc3sccn3c2Nc2ccccc2C)cc1	-13%	25µM*
CC1(c2ccccc2)CC(C)(C)N2C(=O)/C(=C3\SC(=S)NC3=O)c3cccc1c32 (configuration not stated)	-10%	7.9µM*
COc1ccc(Nc2oc(COc3ccc(OC)cc3)nc2C#N)cc1	-12%	0%

Bioassay records deposited in PubChem by National Center for Advancing Translational Sciences (NCATS).
